For test [1], the target named is Sphingosine kinase 1 (Homo sapiens) (UniProt Q9NYA1). As to conditions: at 1 µM.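 Further: mean SPHK1 inhibition value reported from the GSK PKIS kinase panel screen.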
Test [2] addresses T1, Sphingosine kinase 2 (Homo sapiens) (UniProt Q9NRA0).
T1 sequence (whole entry): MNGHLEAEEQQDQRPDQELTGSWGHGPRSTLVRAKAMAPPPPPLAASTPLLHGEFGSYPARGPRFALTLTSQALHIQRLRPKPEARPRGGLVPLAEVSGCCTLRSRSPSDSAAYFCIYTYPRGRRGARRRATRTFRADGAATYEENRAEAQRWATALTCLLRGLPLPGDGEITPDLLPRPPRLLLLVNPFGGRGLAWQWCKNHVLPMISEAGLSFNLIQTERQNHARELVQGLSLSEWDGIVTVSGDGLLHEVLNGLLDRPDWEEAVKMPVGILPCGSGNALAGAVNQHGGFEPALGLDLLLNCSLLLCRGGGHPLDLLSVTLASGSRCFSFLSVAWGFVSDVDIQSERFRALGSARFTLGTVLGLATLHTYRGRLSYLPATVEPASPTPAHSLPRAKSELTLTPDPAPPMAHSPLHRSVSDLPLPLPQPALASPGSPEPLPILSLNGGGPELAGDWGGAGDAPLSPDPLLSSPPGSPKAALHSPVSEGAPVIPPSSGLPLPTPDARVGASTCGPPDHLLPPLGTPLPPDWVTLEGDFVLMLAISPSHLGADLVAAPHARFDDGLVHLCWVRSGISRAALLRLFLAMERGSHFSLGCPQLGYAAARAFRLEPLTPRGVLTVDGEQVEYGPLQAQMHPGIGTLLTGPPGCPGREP
As to conditions: at 0.1 µM.

The target in test [3] is T1, Sphingosine kinase 2 (Homo sapiens). As to conditions: at 1 µM.
The target of test [4] is Casein kinase II subunit alpha (Homo sapiens) (UniProt P68400). As to conditions: at 0.1 µM.
Test [5] shares this target. The settings on record: at 1 µM.
Test [6] deals with T2, Inhibitor of nuclear factor kappa-B kinase subunit alpha (Homo sapiens) (UniProt O15111).
T2 sequence (whole entry): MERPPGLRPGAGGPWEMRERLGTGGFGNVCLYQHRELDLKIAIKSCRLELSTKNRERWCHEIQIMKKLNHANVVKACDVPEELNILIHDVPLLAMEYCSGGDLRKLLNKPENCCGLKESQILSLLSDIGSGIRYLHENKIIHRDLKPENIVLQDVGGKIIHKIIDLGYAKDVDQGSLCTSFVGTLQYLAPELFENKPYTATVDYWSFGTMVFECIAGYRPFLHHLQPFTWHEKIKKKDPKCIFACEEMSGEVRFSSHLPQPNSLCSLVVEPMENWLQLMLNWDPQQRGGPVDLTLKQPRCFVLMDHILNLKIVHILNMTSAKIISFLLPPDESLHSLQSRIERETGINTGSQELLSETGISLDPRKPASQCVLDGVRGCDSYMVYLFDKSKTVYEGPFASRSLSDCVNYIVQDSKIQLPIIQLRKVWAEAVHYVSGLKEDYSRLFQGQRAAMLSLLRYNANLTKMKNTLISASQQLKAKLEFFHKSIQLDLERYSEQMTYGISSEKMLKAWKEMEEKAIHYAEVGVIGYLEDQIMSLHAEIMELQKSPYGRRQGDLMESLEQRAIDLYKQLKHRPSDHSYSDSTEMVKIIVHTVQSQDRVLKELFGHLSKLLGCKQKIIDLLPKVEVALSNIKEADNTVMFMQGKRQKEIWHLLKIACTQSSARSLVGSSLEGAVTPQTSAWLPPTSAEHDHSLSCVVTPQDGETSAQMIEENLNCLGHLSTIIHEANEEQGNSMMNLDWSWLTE
The settings on record: at 0.1 µM.

Test [7] has as its target T2, Inhibitor of nuclear factor kappa-B kinase subunit alpha (Homo sapiens). The settings on record: at 1 µM.
For test [8], the target named is T3, Inhibitor of nuclear factor kappa-B kinase subunit beta (Homo sapiens) (UniProt O14920).
T3 sequence (whole entry): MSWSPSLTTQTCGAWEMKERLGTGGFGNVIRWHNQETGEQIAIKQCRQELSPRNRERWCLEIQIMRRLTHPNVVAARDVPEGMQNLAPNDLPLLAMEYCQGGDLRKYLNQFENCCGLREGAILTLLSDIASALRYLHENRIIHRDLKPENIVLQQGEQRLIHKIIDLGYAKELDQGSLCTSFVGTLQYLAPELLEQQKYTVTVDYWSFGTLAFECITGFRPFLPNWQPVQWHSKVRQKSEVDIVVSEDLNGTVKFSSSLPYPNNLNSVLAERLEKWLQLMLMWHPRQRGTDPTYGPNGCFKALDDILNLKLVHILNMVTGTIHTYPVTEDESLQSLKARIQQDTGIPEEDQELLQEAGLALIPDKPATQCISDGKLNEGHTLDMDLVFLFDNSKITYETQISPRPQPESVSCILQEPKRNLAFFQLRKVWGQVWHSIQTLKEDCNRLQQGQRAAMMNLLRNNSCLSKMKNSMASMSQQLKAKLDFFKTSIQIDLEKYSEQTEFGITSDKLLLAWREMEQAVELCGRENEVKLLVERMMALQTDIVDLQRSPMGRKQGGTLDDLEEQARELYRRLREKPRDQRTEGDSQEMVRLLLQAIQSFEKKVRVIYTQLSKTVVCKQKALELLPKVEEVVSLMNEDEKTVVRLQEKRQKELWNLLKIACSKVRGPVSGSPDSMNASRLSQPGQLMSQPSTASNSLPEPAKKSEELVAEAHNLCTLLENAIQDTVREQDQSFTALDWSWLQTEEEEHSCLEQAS
The settings on record: at 0.1 µM.

Test [9] concerns the target T3, Inhibitor of nuclear factor kappa-B kinase subunit beta (Homo sapiens). The settings on record: at 1 µM.
Test [10] deals with T4, Inhibitor of nuclear factor kappa-B kinase subunit epsilon (Homo sapiens) (UniProt Q14164).
T4 sequence (whole entry): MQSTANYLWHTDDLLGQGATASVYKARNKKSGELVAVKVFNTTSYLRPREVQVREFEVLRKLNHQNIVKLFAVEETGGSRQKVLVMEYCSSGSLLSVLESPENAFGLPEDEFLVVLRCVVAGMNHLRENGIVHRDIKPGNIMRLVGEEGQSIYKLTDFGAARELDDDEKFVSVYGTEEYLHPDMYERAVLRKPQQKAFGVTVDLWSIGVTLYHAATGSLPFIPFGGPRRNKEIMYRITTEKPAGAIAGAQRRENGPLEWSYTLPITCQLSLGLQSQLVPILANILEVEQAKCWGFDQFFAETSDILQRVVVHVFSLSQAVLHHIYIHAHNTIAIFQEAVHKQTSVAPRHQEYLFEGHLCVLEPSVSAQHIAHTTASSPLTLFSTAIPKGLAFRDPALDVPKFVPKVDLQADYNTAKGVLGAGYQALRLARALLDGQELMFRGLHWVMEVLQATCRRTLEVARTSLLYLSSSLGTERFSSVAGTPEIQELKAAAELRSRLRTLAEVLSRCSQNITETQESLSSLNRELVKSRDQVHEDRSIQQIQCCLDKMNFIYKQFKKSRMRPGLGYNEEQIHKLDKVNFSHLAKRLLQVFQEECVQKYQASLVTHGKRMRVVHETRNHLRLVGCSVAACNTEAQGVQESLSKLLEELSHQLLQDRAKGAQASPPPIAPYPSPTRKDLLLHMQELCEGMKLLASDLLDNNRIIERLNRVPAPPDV
The settings on record: at 0.1 µM.

Molecules are shown by their SMILES.

Sphingosine kinase 1 (Homo sapiens), sequence (Q9NYA1 whole entry): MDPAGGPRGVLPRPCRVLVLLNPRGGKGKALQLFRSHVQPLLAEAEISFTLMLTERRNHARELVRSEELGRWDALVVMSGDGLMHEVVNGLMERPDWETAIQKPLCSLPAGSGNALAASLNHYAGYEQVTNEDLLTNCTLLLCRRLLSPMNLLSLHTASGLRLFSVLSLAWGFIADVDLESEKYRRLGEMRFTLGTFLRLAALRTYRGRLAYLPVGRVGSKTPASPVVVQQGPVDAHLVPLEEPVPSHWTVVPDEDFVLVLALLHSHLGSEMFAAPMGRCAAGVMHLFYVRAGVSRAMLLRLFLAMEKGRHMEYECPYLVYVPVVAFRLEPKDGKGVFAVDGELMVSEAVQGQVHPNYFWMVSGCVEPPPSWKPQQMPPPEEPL
Casein kinase II subunit alpha (Homo sapiens), sequence (P68400 whole entry, looked up): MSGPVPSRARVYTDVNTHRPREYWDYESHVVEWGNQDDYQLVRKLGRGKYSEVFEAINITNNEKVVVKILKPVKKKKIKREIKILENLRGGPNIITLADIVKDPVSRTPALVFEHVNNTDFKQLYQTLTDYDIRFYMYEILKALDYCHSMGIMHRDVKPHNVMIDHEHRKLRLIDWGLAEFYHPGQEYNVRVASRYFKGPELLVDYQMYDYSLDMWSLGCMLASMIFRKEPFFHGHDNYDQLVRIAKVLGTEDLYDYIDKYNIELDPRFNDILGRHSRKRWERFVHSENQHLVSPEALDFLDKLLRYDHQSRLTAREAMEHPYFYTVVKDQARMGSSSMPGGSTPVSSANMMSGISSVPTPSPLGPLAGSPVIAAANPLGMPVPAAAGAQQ

Turning to `O=C(Nc1n[nH]c2nc(-c3ccco3)c(Br)cc12)C1CC1`, the inhibition (commonly the drop in the measured response relative to a control, in per cent) in test [1] was -1.04%; in test [2] it was 0.57%; in test [3] it was 0.07%; in [4] it was -0.1%; in [5], -1.87%; in [6], -4.07%. Also, the inhibition is -2.15% in test [7], 1.61% in test [8], 2.38% in [9] and 3.19% in [10].

Regarding `O=C1NC(=O)C(c2ccccc2Cl)=C1Nc1cccc(O)c1`, the inhibition in test [1] was -1.02%; in test [2], 0.69%; in test [3] it was -0.36%; in test [4], 0.98%; in test [5] it was 0.1%; in test [6] it was 3.36%. For the same molecule, the inhibition in [7] came to 1.21%; in test [8] it was 3.78%; in test [9], 3.39%; in test [10], 1.96%.

With `Fc1cccc(COc2ccc(Nc3ncnc4sc(-c5cccs5)cc34)cc2Cl)c1`, the inhibition was 1.25% in test [1]; -2.31% in test [2]; 1.14% in test [3]; -0.4% in test [4]; 1.52% in test [5]; 3.55% in [6]. For the same molecule, the inhibition was 1.01% in test [7], 1.1% in test [8], 0.28% in test [9] and -0.11% in [10].

`COc1cc(C)c(NC(=O)CN(C)C)cc1Nc1nc(Nc2cccc(F)c2C(N)=O)c2cc[nH]c2n1`: the inhibition in test [1] is -1.23%; in [2], -0.13%; in test [3] it was -0.4%; in test [4], 7.08%; in [5] it was 35.5%; in test [6], 0.92%. The inhibition is -6.41% in [7], 0.16% in [8], -5.7% in test [9] and 1.27% in [10].

As to `NCc1ccc(-c2nc(-c3ccc(Cl)c(O)c3)c(-c3ccncc3)[nH]2)cc1`, the inhibition is -0.71% in test [1]; -0.06% in [2]; 0% in test [3]; 0.86% in test [4]; 1.53% in test [5]; 3.45% in [6]. For the same molecule, the inhibition was -3.91% in [7], 1.08% in test [8], 0.02% in [9] and 1.2% in [10].

Take `Cc1cc(O)cc(C)c1/C=C/c1cncc(-c2nn[nH]n2)c1`: the inhibition is -1.54% in test [1]; 1.53% in test [2]; -0.11% in [3]; 2.01% in test [4]; 6.14% in test [5]; 4.82% in [6]. The inhibition in test [7] came to 4%; in test [8], 5.96%; in test [9] it was 4.65%; in test [10] it was 5.04%.

Consider `CN1CCC(C(=O)Nc2n[nH]c3nnc(-c4ccccc4)cc23)CC1`, for which the inhibition in [1] was -3.46%; in test [2], -0.94%; in test [3], -2.16%; in test [4] it was 6.73%; in test [5] it was 12.2%; in test [6], 6.86%. Further, the inhibition in test [7] was 1.13%; in [8], 11.4%; in [9] it was 12.4%; in test [10], 7.37%.

`CC1=C(C(=O)Nc2ccc3[nH]ncc3c2)C(c2ccc(Cl)c(Cl)c2)CC(=O)N1` (stereo not given): the inhibition was -3.67% in [1]; -0.3% in [2]; -1.45% in test [3]; 2.1% in test [4]; 3.35% in test [5]; 5.09% in test [6]. The inhibition was 2.52% in [7], 3.16% in test [8], 0.15% in test [9] and 0.83% in test [10].

(Values after ChEMBL document CHEMBL1961873, “Compounds: GSK PKIS; Assays: Nanosyn kinase panel” (2012).)
